# Results as given in PubChem BioAssay (Tox21).
# Where “and” joins values, the source holds several entries; their conditions need not be identical. Equal entries are not always repeated. Results filed as inconclusive are left out. A call without a number means that no potency is given here. A structure can be active in one record and inactive in another. Calls of active or inactive are those of the source. Unless noted, the call rests on the fitted dose curve; in most records, active means well fitted curve in the direction sought with a large enough effect in the repeat runs; inconclusive means weak or mixed curves; inactive means no such curve, though single readings can be large; an effect the other way counts as inactive or inconclusive.
# Tests used:
# [1] = qHTS assay to identify small molecule agonists of the hypoxia (HIF-1) signaling pathway - cell viability counter screen (AID 1224844; calls by dose curve; further: nearly all actives have a fitted effect of over 50% in size)
# Outline: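 HRE-bla ME-180; 0.5% dFBS; cpd 17 h, 37C, 5% CO2; CellTiter-Glo lum., 30 min RT, post-FRET read, same wells.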
# [2] = qHTS assay to identify small molecule agonists of H2AX (AID 1224845; active means well fitted activation curve with a large enough effect in the signal ratio in the repeat runs, not every such curve was filed as active; the % refers to the signal ratio)
# Outline: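 Wild-type CHO-K1 cells, plated overnight, exposed 3hr at 37C to 15 concentrations (0.76% DMSO final). Lysed, then HTRF anti-pH2AX (S139) cryptate and anti-H2AX-d2 antibodies, 24 hr room temperature; 665/620 nm emission read.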
# [3] = qHTS assay to identify small molecule agonists of the hypoxia (HIF-1) signaling pathway (AID 1224846; active means well fitted activation curve with a large enough effect in the signal ratio in the repeat runs, not every such curve was filed as active; the % refers to the signal ratio)
# Outline: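 Reporter induction in HRE-bla ME-180 cells is taken as agonism: cells sit 5 hrs after plating, receive compounds or DMSO only, incubate 17 hrs at 37C under 5% CO2, and are loaded with CCF4-AM for beta-lactamase FRET measurement.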
# [4] = qHTS assay to identify small molecule agonists of H2AX - cell viability counter screen (AID 1224847; calls by dose curve; further: top concentration of the series differs between compounds; nearly all actives have a fitted effect of over 30% in size)
# Outline: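 After overnight plating of 1000 CHO-K1 cells per well, a 15-concentration compound series was applied for 3 hr at 37C. Luminescence from CellTiter-Glo, read following 30 min at room temperature, reflected cell viability.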
# [5] = qHTS RealTime-Glo MT Cell Viability Assay in HEK293 cells - 32 hour (AID 1224868); further: top concentration of the series differs between compounds; nearly all actives have a fitted effect of over 50% in size
# Outline: (§1)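 Viability tracked continuously by luminescence as live cells reduce a prosubstrate for NanoLuc; HEK293 cells preincubated 5 h, compound-treated at 37 C, and read at 0, 8, 16, 24, 32 and 40 h.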
# [6] = A CellTox Green Cytotoxicity Assay to monitor cytotoxicity in HEK293 cells - 0 hour (AID 1224869); further: nearly all actives have a fitted effect of over 50% in size
# Outline: (§2)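 Tox21 screen in HEK293: membrane-impermeant cyanine dye fluoresces on binding dead-cell DNA; compound pinned 5 h post-seeding, plates held at 37 C, signal read repeatedly through 40 h.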
# [7] = qHTS RealTime-Glo MT Cell Viability Assay in HepG2 cells - 40 hour (AID 1224870); further: nearly all actives have a fitted effect of over 50% in size
# Outline: (§3)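 HepG2 cells (600/well) mixed with RealTime-Glo MT reagent, settled 5 h at 37 C/5% CO2 before compound addition. Nonlytic NanoLuc luminescence from viable-cell prosubstrate reduction read repeatedly during 40 h treatment at 37 C.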
# [8] = A CellTox Green Cytotoxicity Assay to monitor cytotoxicity in HEK293 cells - 40 hour (AID 1224871); further: nearly all actives have a fitted effect of over 45% in size; further: potency means the concentration at half of the fitted maximal effect
# Outline: as §2
# [9] = qHTS RealTime-Glo MT Cell Viability Assay in HEK293 cells - 16 hour (AID 1224872)
# Outline: as §1
# [10] = qHTS RealTime-Glo MT Cell Viability Assay in HepG2 cells - 8 hour (AID 1224873); further: nearly all actives have a fitted effect of over 55% in size
# Outline: as §3
# [11] = qHTS RealTime-Glo MT Cell Viability Assay in HEK293 cells - 40 hour (AID 1224874); conditions: RealTime-Glo luminescence; max response: stronger effect = lower value; further: nearly all actives have a fitted effect of over 50% in size
# Outline: (§4)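 HEK293 + NanoLuc + prosubstrate, 600 cells/well; 5 h, 37 C/5% CO2; compound 23 nL in DMSO by pintool; 37 C; luminescence read at 0, 8, 16, 24, 32 and 40 h time points.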
# [12] = A CellTox Green Cytotoxicity Assay to monitor cytotoxicity in HEK293 cells - 24 hour (AID 1224875); further: series mostly up to about 77 µM; nearly all actives have a fitted effect of over 45% in size
# Outline: as §2
# [13] = A CellTox Green Cytotoxicity Assay to monitor cytotoxicity in HepG2 cells - 16 hour (AID 1224876); further: nearly all actives have a fitted effect of over 45% in size
# Outline: (§5)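 Measurements at 0, 8, 16, 24, 32 and 40 h of treatment captured CellTox Green fluorescence in HepG2 cells that had been co-plated with reagent and preincubated 5 h at 37 C/5% CO2.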
# [14] = qHTS RealTime-Glo MT Cell Viability Assay in HepG2 cells - 32 hour (AID 1224877); further: nearly all actives have a fitted effect of over 55% in size
# Outline: (§6)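 Viability was tracked continuously by NanoLuc luminescence from prosubstrate reduced by living HepG2 cells, at successive time points over 40 h of compound exposure. Cells with reagent were preincubated 5 h at 37 °C before compound addition.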
# [15] = A CellTox Green Cytotoxicity Assay to monitor cytotoxicity in HepG2 cells - 24 hour (AID 1224878); further: nearly all actives have a fitted effect of over 45% in size
# Outline: as §5
# [16] = qHTS RealTime-Glo MT Cell Viability Assay in HEK293 cells - 0 hour (AID 1224880)
# Outline: as §4
# [17] = A CellTox Green Cytotoxicity Assay to monitor cytotoxicity in HEK293 cells - 32 hour (AID 1224881); further: nearly all actives have a fitted effect of over 40% in size; further: potency means the concentration at half of the fitted maximal effect
# Outline: as §2
# [18] = A CellTox Green Cytotoxicity Assay to monitor cytotoxicity in HepG2 cells - 40 hour (AID 1224879); further: nearly all actives have a fitted effect of over 40% in size
# Outline: as §5
# [19] = qHTS RealTime-Glo MT Cell Viability Assay in HepG2 cells - 24 hour (AID 1224867); further: nearly all actives have a fitted effect of over 50% in size
# Outline: as §6
# [20] = qHTS assay to identify small molecule antagonists of the estrogen related receptor (ERR) signaling pathway from Tox21 library (AID 1224848); further: nearly all actives have a fitted effect of over 50% in size
# Outline: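 Quantitative high-throughput format: ERR reporter cells (2,000/well) pre-incubated 6 h, treated 18 h at 37 C with compounds in DMSO alongside positive and negative controls, then read by ONE-Glo luminescence.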
Structure (SMILES),outcome [1],outcome [2],outcome [3],outcome [4],Potency [5],outcome [6],outcome [7],Potency [8],Potency [9],Potency [10],max response [11],Potency [12],outcome [13],outcome [14],Potency [15],outcome [16],Potency [17],Potency [18],Potency [19],outcome [20]
CC(CCO)CC(C)(C)C (stereo not given),inactive,inactive,inactive,inactive,inactive,inactive,inactive,inactive,inactive,inactive,-6.13% (inactive) and 0.884% (inactive),inactive,inactive,inactive,inactive,inactive,inactive,–,–,–
CC(=O)Oc1ccc(C)cc1,inactive,inactive,inactive,inactive,–,–,inactive,inactive,inactive,inactive,7.12% (inactive) and 1.96% (inactive),inactive,inactive,inactive,inactive,inactive,inactive,inactive,–,–
CCCCCCCCCCO,inactive,inactive,inactive,inactive,inactive,–,inactive,24.6 µM (active) and inactive,inactive,inactive,1.72% (inactive) and 1.45% (inactive),–,inactive,inactive,inactive,inactive,39 µM (active) and inactive,inactive,–,–
COc1ccc(C)cc1N,inactive,inactive,inactive,inactive,inactive,–,inactive,inactive,inactive,inactive,3.89% (inactive) and 7.66% (inactive),inactive,inactive,inactive,inactive,inactive,inactive,–,–,–
COc1cc(OC)c(C(=O)CCCN2CCCC2)c(OC)c1,inactive,inactive,–,inactive,inactive,inactive,inactive,inactive,inactive,inactive,-11.2% (inactive) and -1.98% (inactive),inactive,inactive,inactive,inactive,inactive,inactive,–,inactive,–
O=C(O)c1ccc(C(=O)O)c(C(=O)O)c1,inactive,inactive,–,inactive,inactive,–,inactive,inactive,inactive,inactive,-1.73% (inactive) and 1.6% (inactive),inactive,inactive,inactive,inactive,inactive,inactive,inactive,inactive,inactive
O=C1c2ccccc2CCc2ccccc21,inactive,–,inactive,inactive,–,inactive,inactive,inactive,inactive,inactive,-14.3% (inactive) and 0.842% (inactive),inactive,inactive,inactive,inactive,inactive,inactive,inactive,–,inactive
CCCCCCCCCCCCCCCC(=O)OC(C)C,inactive,inactive,inactive,inactive,–,inactive,inactive,inactive,inactive,inactive,4.79% (inactive) and -1.72% (inactive),inactive,inactive,inactive,inactive,inactive,inactive,–,–,–
CNC(=O)Oc1ccc2c(c1)[C@]1(C)CCN(C)[C@@H]1N2C,inactive,inactive,–,inactive,inactive,–,inactive,inactive,inactive,inactive,4.52% (inactive) and 8.75% (inactive),inactive,inactive,inactive,inactive,inactive,inactive,–,inactive,–
O=c1[nH]cnc2[nH]ncc12,inactive,inactive,–,inactive,–,inactive,inactive,inactive,inactive,inactive,-0.951% (inactive) and 0.0063% (inactive),inactive,inactive,inactive,inactive,inactive,inactive,inactive,–,–
COc1ccccc1OCC(O)CO (stereo not given),inactive,inactive,–,inactive,inactive,inactive,inactive,inactive,inactive,inactive,1.4% (inactive) and 1.84% (inactive),inactive,inactive,inactive,inactive,inactive,inactive,–,–,–
Nc1ccc(Cl)c(N)c1,inactive,inactive,inactive,inactive,–,–,inactive,inactive,inactive,inactive,-8.1% (inactive) and -8.99% (inactive),inactive,inactive,inactive,inactive,inactive,inactive,–,inactive,–
COc1ccc(N)c(C)c1,inactive,inactive,inactive,inactive,inactive,inactive,inactive,inactive,inactive,inactive,9.17% (inactive) and 3.97% (inactive),inactive,inactive,inactive,inactive,inactive,inactive,inactive,–,–
C[C@]12CCC(=O)C=C1CC[C@@H]1[C@@H]2[C@@H](O)C[C@@]2(C)[C@H]1CC[C@]2(O)C(=O)CO,inactive,inactive,–,inactive,–,inactive,–,inactive,–,–,–,inactive,inactive,–,inactive,–,inactive,–,–,–
CCCCOC(=O)c1ccc(N)cc1,inactive,inactive,–,inactive,–,inactive,inactive,inactive,inactive,inactive,0.814% (inactive),inactive,inactive,inactive,inactive,inactive,inactive,–,inactive,–
